RecA splice inh: blocks M. tuberculosis RecA intein splicing; inhibition, % (concentration not given with the values); cell-free RecA intein splicing, fluorescence; P9WHJ3; 0.75% of 290,000 active; AID 2221; in the data active = inhibition above about 30%; inconclusive = no clear call, values can overlap the other calls;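 also: 0% = vehicle wells and 100% = reference inhibitor control wells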
Mtb betalactam: beta-lactam sensitization of Mtb H37Rv. M. tuberculosis H37Rv growth with meropenem, percent inhibition. inhibition, % at 25 µM. 0.27% of 330,000 active. AID 434955; call rule not given here;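 also: growth measured after seven days incubation then overnight dye step; 0% = bacteria only wells and 100% = bacteria with antibiotic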
GDH-TPI counter-1: inhibits GDH-TPI coupling enzymes, artifact for Mtb FBA screen; inhibition, % at 4.8 µM; 1.2% of 360,000 active; GDH-TPI coupled enzyme counterscreen, NADH absorbance;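 also: 0% = DMSO wells and 100% = wells lacking the enzyme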
Mtb FBA inh: inhibits M. tuberculosis FBA enzyme; inhibition, % at 1 µM; AID 588726; purified M. tuberculosis FBA, fluorescence read-out; 2.3% of 360,000 active; P9WQA3; in the data active = inhibition above about 27%;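 also: 0% = vehicle and 100% = reference inhibitor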
Target sequence (P9WQA3 whole entry, looked up): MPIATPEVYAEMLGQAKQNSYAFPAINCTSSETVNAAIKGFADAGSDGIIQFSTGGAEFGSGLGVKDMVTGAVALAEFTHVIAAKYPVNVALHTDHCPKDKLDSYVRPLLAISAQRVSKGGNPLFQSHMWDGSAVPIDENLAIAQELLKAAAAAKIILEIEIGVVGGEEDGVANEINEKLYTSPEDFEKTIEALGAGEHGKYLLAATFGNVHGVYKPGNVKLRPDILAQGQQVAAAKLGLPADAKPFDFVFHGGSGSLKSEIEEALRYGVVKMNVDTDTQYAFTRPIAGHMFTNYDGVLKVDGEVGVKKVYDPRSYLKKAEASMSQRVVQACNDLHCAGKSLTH
CCHF vOTU inh: CCHFV vOTU protease inhibition; AID 651958; Pep-AMC fluorescence; inhibition, % at 11.5 µM; 0.55% of 370,000 active; also: 0% = vehicle wells with enzyme and 100% = no enzyme wells
Mtb FBA inh conf: Mtb FBA inhibition, confirmed; shares compounds with Mtb FBA inh; purified M. tuberculosis FBA, fluorescence read-out; inhibition, % at 1 µM; 78% of 5,600 active; in the data active = inhibition above about 27%;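 also: 0% = vehicle wells and 100% = reference inhibitor wells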
GDH-TPI counter-2: counter-screen for M. tuberculosis FBA inhibitors: GDH-TPI coupled enzyme inhibition; shares compounds with Mtb FBA inh; GDH-TPI coupled enzyme counterscreen, fluorescence; inhibition, % at 1 µM; 81% of 5,600 active; in the data active = inhibition above about 10%
* hit, by the source's call; ? = inconclusive; . = no result shown; + = active, no number. This is a sample that favours compounds with a hit; in the whole collection about 4.2% have one here. Rule as the data show it, unless noted: active = inhibition above about 30%; inactive = the rest.

SMILES	RecA splice inh	Mtb betalactam	GDH-TPI counter-1	Mtb FBA inh	CCHF vOTU inh	Mtb FBA inh conf	GDH-TPI counter-2
COc1ccc(-c2cc(C(=O)N3CCN(c4ncccn4)CC3)c3ccccc3n2)cc1	.	58.4	16.8	31.5*	-21.2	149.2*	122.5*
CC(=O)c1ccc(OCC(O)Cn2nnc3ccccc32)cc1 (stereo unspecified)	0.1	4.5	13.6	0.5	6.7	.	.
CCCN(CCC)CCNC(=O)c1cc2c(-c3ccc(Cl)cc3)nn(C)c2s1	1.3	91.6	10.9	49.7*	-32.2	163.3*	120.1*
CCOC(=O)c1sc(NC(=O)c2ccc(C)o2)nc1C	-0.2	-7.3	23.3	-1.8	12.3	.	.
c1ccc(N2N=C(c3cccs3)CC2c2ccco2)cc1 (stereo unspecified)	-9.5	-4.9	20.4	78.4*	-18.0	13.7	10.2*
Cc1ccc(-c2nc3ncccc3o2)cc1NC(=O)C(C)(C)C	0.1	7.5	4.5	29.7*	1.2	25.6	22.4*
Oc1ccc(-c2nc3ccccc3s2)c(O)c1	-7.3	89.6	25.2	37.0*	-35.1	106.1*	84.3*
COC(=O)C1=C(C)N(Cc2ccccc2C(F)(F)F)C(=NCc2cc(OC)c(OC)c(OC)c2)NC1c1ccccc1C(F)(F)F (stereo unspecified)	.	.	.	.	5.4	.	.
Cc1ccc2[nH]c3c(NCc4ccco4)ncnc3c2c1	5.1	51.0	9.6	42.3*	-30.0	-1.9	-7.1
CCCC(=O)Nc1cccc(-c2nc3ccccc3o2)c1	-0.6	-4.1	2.2	11.3	3.8	.	.
CC(/C=N/NC(=O)c1cccc(F)c1)=C\c1ccccc1	1.2	-1.1	27.8	-2.3	-9.8	.	.
COC(=O)N1C[C@@H]2Oc3nccnc3O[C@@H]2C[C@@H]1c1ccccc1Br	.	.	.	.	13.1	.	.
Cc1cc(Br)cc2c1NC(=O)C2(c1c(C)n(C)n(-c2ccccc2)c1=O)c1c(C)n(C)n(-c2ccccc2)c1=O	2.6	-6.3	13.3	-0.9	3.8	.	.
Cn1c(=O)c2nc(Cl)c(-c3ccccc3)nc2n(C)c1=O	-4.9	-0.6	8.1	33.3*	-26.8	151.6*	105.2*
COc1cc(-c2cc3nc(NCCN(C)C)ccn3n2)cc(OC)c1OC	.	.	9.3	2.3	5.2	.	.
COCCCNC(=O)c1ccc2nc3ccccc3c(=O)n2c1	-137.7	-15.7	12.8	65.9*	-102.7	121.4*	106.0*
CN1CCc2c(sc(/N=C/c3ccco3)c2C(N)=O)C1	-46.6	-11.6	21.1	39.5*	-49.0	42.3*	24.2*
C=CCN(C(=O)[C@@H](C)[C@@H](O)c1ccc(Cl)cc1)c1ccccc1	.	.	.	.	-4.6	.	.
Cc1ccc(OCCN2CCC2(C)C(=O)Nc2ccc3c(c2)OCO3)cc1 (stereo unspecified)	.	.	-5.8	-0.1	16.2	.	.
Cc1cccn2c(=O)c3cc(C#N)c(=NC(=O)c4ccncc4)n(CCCOC(C)C)c3nc12	0.3	3.0	4.7	10.6	-68.1	.	.
O=c1c2ccccc2nc2ccccn12	-16.1	-5.2	0.6	109.3*	-167.6	163.0*	150.5*
C#CCN1CC(N(C)CCOC(=O)c2ccc([N+](=O)[O-])cc2)CS1(=O)=O (stereo unspecified)	.	.	.	.	1.4	.	.
COCc1cc(C)n(CC(=O)Nc2ccc(N3CCOCC3)cc2)c(=O)c1C#N	-2.1	-7.3	17.6	1.0	-3.7	.	.
NC(=O)C1CCN(C(=O)CCC(=O)c2ccc(F)cc2)CC1	-0.4	5.2	-2.6	53.5*	-14.0	135.5*	127.9*
COC(CNC(=O)c1ccc2nc3ccccc3c(=O)n2c1)OC	-88.3	2.2	18.0	61.0*	-125.8	+	+
SMILES	RecA splice inh	Mtb betalactam	GDH-TPI counter-1	Mtb FBA inh	CCHF vOTU inh	Mtb FBA inh conf	GDH-TPI counter-2
c1ccc(CCN=C2CCCc3c2[nH]c2ccccc32)cc1	1.7	-10.2	24.1	9.6	-5.6	.	.
Cc1ccc(C)c(S(=O)(=O)Nc2ccccc2C(=O)Nc2ccc(S(=O)(=O)Nc3ncccn3)cc2)c1	3.5	11.6	-1.6	106.5*	-3.6	+	+
COc1ccc(-c2nc3ccccc3s2)cc1NC(C)=O	-0.7	-6.4	39.0*	72.7*	-39.9	138.3*	117.7*
CC1(C)SC(=S)N(c2ccccc2)C1/[N+]([O-])=C/c1cccc([N+](=O)[O-])c1 (stereo unspecified)	-1.9	-4.0	1.5	2.6	-16.1	.	.
COc1cccc(-c2c(C(=O)O)cc(O)c3ccc(OC)cc23)c1	.	.	18.5	34.1*	-4.6	5.6	1.0
CN(CC(=O)Nc1cccc(F)c1)C(=O)c1cc(-c2ccco2)nc2ccccc12	3.3	-0.9	11.3	75.0*	-113.2	+	169.6*
COc1ccc(C2C3=C(CC(C)(C)CC3=O)N(CCN3CCOCC3)C3=C2C(=O)CC(C)(C)C3)cc1	-114.1	-1.4	14.0	23.2	-33.7	.	.
Cc1nc(-c2cccc(S(=O)(=O)N3CCC(C)CC3)c2)cs1	6.3	-15.0	0.5	41.5*	10.0	+	+
COCCN(C[C@@H]1[C@H](c2ccccc2)[C@H](CO)N1c1nc(C)c(C)s1)S(=O)(=O)c1ccccc1[N+](=O)[O-]	.	.	.	.	3.6	.	.
Cc1nc2ccccn2c1-c1nnco1	1.6	4.4	3.0	35.6*	-0.6	4.7	-3.6
COC(=O)[C@@]12CCCCC3=C1N(CCC3)C(=O)[C@H]2CC(=O)NCCCN1CCCC1=O	.	.	.	.	-6.6	.	.
CCOC(=O)N1CCN(C(=O)C[C@H]2C(=O)N(Cc3ccc(OC)cc3)C3=CCCC[C@@]32C(=O)OCC)CC1	.	.	.	.	12.3	.	.
COC(=O)[C@H](C(C)C)N1Cc2nnn(Cc3ccc(C)cc3)c2-c2cc(F)ccc2S1(=O)=O	.	.	.	.	9.1	.	.
Nc1ccc2c(c1)[nH]c(=O)c1cc(N)ccc12	.	.	0.0	32.4*	-58.2	23.5	18.2*
CCOc1ccc(C(=O)NCC(=O)OCC(=O)N(C)CC(=O)Nc2ccccc2CC)cc1OCC	.	.	-1.1	5.6	2.1	.	.
O=C(c1ccc2nc(-c3ccco3)c(-c3ccco3)nc2c1)N1CCC2(CC1)OCCO2	.	2.8	0.0	-0.6	.	.	.
Cc1cc(-c2n[nH]c(=S)n2N=Cc2ccc(OCc3ccccc3)cc2)n[nH]1	.	.	.	.	5.7	.	.
c1csc(-c2ccc3ccccc3n2)c1	1.8	3.1	10.8	25.0	-8.9	.	.
CCN(CC)c1ccc2cc(C(C)=O)c(=O)oc2c1	-161.3	13.8	3.7	-38.4	22.9	.	.
CC1=CC(C)[C@H](/C=N/n2c(=O)[nH]c3c([nH]c4ccc(C)cc43)c2=O)C(C)C1 (stereo partly specified)	3.9	-2.9	0.6	52.7*	-26.4	-1.3	-2.5
CN1C(=O)SC(Nc2cccc3ccccc23)C1=O (stereo unspecified)	-1.8	72.9	-7.4	5.3	0.5	.	.
CSc1ccc(/C=C/C(=O)OCC(=O)NC2CCS(=O)(=O)C2)cc1 (stereo unspecified)	.	-3.3	34.8*	63.9*	-67.3	36.6*	24.4*
O=C(O)c1cccc([N+](=O)[O-])c1C(=O)Nc1cccc2ccccc12	0.3	1.8	7.7	48.3*	-27.9	116.2*	98.6*

Screens (PubChem)
